From PubChem BioAssay
VDR inhibitor: vitamin D3 receptor (human) inhibition; P11473; VDR-SRC2-3 peptide fluorescence polarization, 2 h; Potency, µM, for the others: max response, negative = inhibition, most hits filed as inhibitors; hit rate 0.93% among 400,000; further: on the % scale 0 is the no-effect control and ±100 the full control effect
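Signal is fluorescence polarization, reporting how far test compounds block the interaction of VDR with the SRC2-3 coregulator peptide after a 2 h room-temperature incubation.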
12-LOX inh: blocks human arachidonate 12S-lipoxygenase; P18054; purified 12hLO, xylenol orange hydroperoxide absorbance; Potency, µM (top dose mostly 108 µM), for the others: at the highest dose activity change, negative = inhibition, usual class: inhibitors; hit rate 1.1% among 580,000; AID 1671190; further: on the % scale 0 is the no-effect control and ±100 the full control effect
Target sequence (P18054 whole entry, looked up): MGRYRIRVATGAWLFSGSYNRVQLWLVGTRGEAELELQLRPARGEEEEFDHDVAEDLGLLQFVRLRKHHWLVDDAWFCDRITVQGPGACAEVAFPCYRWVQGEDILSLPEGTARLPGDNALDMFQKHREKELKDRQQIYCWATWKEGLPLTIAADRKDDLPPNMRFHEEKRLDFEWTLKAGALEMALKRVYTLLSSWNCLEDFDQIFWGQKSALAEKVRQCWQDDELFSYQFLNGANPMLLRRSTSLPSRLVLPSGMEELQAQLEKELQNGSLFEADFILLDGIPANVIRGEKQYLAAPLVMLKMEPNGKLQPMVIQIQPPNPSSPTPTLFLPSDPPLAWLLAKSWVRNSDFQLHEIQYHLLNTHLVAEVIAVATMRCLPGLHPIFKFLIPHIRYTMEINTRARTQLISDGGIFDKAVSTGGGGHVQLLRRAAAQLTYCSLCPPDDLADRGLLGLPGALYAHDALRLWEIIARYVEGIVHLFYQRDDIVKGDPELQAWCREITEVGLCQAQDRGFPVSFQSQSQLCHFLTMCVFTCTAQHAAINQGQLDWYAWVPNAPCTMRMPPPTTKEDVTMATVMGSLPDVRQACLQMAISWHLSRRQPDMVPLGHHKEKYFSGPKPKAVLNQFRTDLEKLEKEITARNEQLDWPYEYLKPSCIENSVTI
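Purified human 12hLO at 150 nM in 25 mM Hepes, 0.01% Triton X-100, pH 7.0, preincubated 15 min at room temperature with compound. Reaction started with 40 uM arachidonic acid, 30 min at room temperature. Hydroperoxide measured by Fe-xylenol orange, 573/405 nm absorbance ratio.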
Sfp PPTase inh: blocks B. subtilis Sfp PPTase activity; Biochemical Sfp PPTase activity, qHTS; Potency, µM, without a hit: largest response in the series, negative = inhibition, most hits filed as inhibitors; hit rate 3.5% among 310,000; AID 1490;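 further: the enzyme is Sfp with the accession as filed and its product quenches rhodamine fluorescence; 0% = enzyme reaction without inhibitor and -100% = no enzyme wells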
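Fluorescence-quenching assay: 15 nM Sfp-PPTase preincubated 15 min at room temperature with compound, then 5 uM rhodamine-CoA and 12.5 uM BHQ-2-labelled YbbR peptide added. Fluorescence (ex 525/em 598 nm) read at start and after 30 min; difference gives rate.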
G9a inh: G9a (human) methyltransferase inhibition; Q96KQ7; G9a H3K9 monomethylation, AlphaScreen, 2 h; Potency, µM (series often up to 102 µM), for the others: at the highest dose activity, negative = inhibition, hits mostly inhibitors; hit rate 8.8% among 350,000; further: on the % scale 0 is the no-effect control and ±100 the full control effect; nearly all actives have a fitted effect of over 75% in size
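Readings reflect AlphaScreen signal from monomethyl-H3K9 antibody detection. HMT at 20 nM; substrate b-H3K9 500 nM; cofactor SAM 20 uM; 2 h RT reaction; compounds tested as titrations in qHTS with 15 min preincubation.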
Glioma ERSR ind: inducers of ER stress response in human glioma cells; U87-MG GRP78 promoter luciferase reporter, 16 h; Potency, µM, for inactives: at the top dose activation, hits mostly activators; hit rate 0.02% among 420,000; AID 602332; further: series mostly up to about 76 µM; % of control where 0% means no effect; nearly all actives have a fitted effect of over 35% in size
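Stably transfected U87-MG human glioma cells carrying a GRP78-based luminescent sensor were seeded at 1000 cells/well, pin-dosed with compounds and incubated 16 h. Luciferase reagent was then added, and end-point luminescence was read after 10 min at room temperature.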
Active calls of the source: *; [ ] = another dose, or the depositor's remark. This excerpt belongs to a sample that is enriched for hits. The call rests on the fitted dose curve; in most records, active means well fitted curve in the direction sought with a large enough effect; inconclusive means small, poorly fitted or top-dose-only effect, or another doubt; inactive means no such curve, though single readings can be large; an effect the other way counts as inactive or inconclusive. Potency means the concentration at half of the fitted maximal effect.

How did CC(C)CCOCC(O)CCC(=O)NNC(=S)Nc1ccccc1 (stereo not given) do in these assays?
VDR inhibitor: -8.3%; 12-LOX inh: -2.2%; Sfp PPTase inh: 5.2%; G9a inh: 28.2µM*; Glioma ERSR ind: -0.6%

How did N#Cc1ccccc1CSc1nnc(N2CCCCC2)n1-c1ccccc1 do in these assays?
12-LOX inh: 13.3%

Results for CC(Sc1ncnc2nc[nH]c12)C(=O)Nc1ccccc1Cl (stereo not given) ?
12-LOX inh: 0.9%

How did CN1CCN(C(c2ccc(Cl)cc2)c2cc(Cl)c3cccnc3c2O)CC1 (stereo not given) do in these assays?
VDR inhibitor: 44.7µM*; 12-LOX inh: 10µM*; Sfp PPTase inh: 79.4µM*; G9a inh: 2.51µM*; Glioma ERSR ind: -7.4%

How did O=S(=O)(NCc1ccccc1Cl)c1ccc(-n2cnnn2)cc1 do in these assays?
VDR inhibitor: -3.4%; 12-LOX inh: -0.4%; Sfp PPTase inh: 19.6%; G9a inh: inconclusive; Glioma ERSR ind: 2.8%

Results for O=C1/C(=C\c2ccccc2)SC(=S)N1CCC(=O)N1CCCCC1CCO (stereo not given) ?
VDR inhibitor: 9.4%; 12-LOX inh: 0.5%; Sfp PPTase inh: -1.5%; G9a inh: inconclusive; Glioma ERSR ind: 3.1%

How did Cc1cccc(C(=O)Nc2cccc3cccnc23)c1 do in these assays?
VDR inhibitor: -6.9%; 12-LOX inh: 10.9%; Sfp PPTase inh: -15.2%; Glioma ERSR ind: 9.4%

Results for CC[n+]1ccc(C)c2cc(SC(F)(F)F)ccc21 ?
VDR inhibitor: 36.5%; Sfp PPTase inh: 5.1%; G9a inh: 7.94µM*; Glioma ERSR ind: -4.8%

What do the screens show for `CCOC(=O)N1CCN(C(=O)NC2CCCCC2)CC1`?
VDR inhibitor: -10.0%; 12-LOX inh: -6.6%; Sfp PPTase inh: -2.8%; G9a inh: -8.6%[0.0925 µM]; Glioma ERSR ind: -6.1%

How did O=C1Nc2ccccc2NC12CCN(Cc1c(F)cccc1Cl)CC2 do in these assays?
12-LOX inh: 56.3%

How did COc1c(CNC(C)c2nnc3n2CCCCC3)c(C(C)C)nn1C (stereo not given) do in these assays?
12-LOX inh: 7.5%

What do the screens show for `O=C(NCCCN1CCN(c2ccccc2F)CC1)c1ccc2nc(N3CCCCC3)sc2c1`?
VDR inhibitor: -4.0%; 12-LOX inh: inconclusive; G9a inh: 11.2µM*; Glioma ERSR ind: 0.7%

How did COc1ccc(-c2csc(NC(=O)CSCC(=O)Nc3cc(C)on3)n2)cc1OC do in these assays?
VDR inhibitor: -13.8%; 12-LOX inh: -6.5%; G9a inh: 39.8µM*; Glioma ERSR ind: 2.9%

Results for Oc1cc(-n2cccn2)c(O)cc1-n1cccn1 ?
VDR inhibitor: 5.6%; 12-LOX inh: inconclusive; Sfp PPTase inh: 5.01µM*; G9a inh: 0.708µM*; Glioma ERSR ind: 2.6%

What do the screens show for `COc1ccc(CCNC(=O)COc2ccc3ccc(=O)oc3c2)cc1`?
12-LOX inh: 12.8%

What do the screens show for `O=C(NC1CC1)C1CCN(S(=O)(=O)c2ccc(Cl)cc2)CC1`?
VDR inhibitor: 11.8%; 12-LOX inh: -11.8%; Sfp PPTase inh: 9.2%; G9a inh: -4.4%; Glioma ERSR ind: -2.1%

What do the screens show for `O=[N+]([O-])c1cc(CSC2=NCCN2)ccc1O`?
VDR inhibitor: -14.0%; 12-LOX inh: -15.7%; Sfp PPTase inh: -19.4%; G9a inh: 25.1µM*; Glioma ERSR ind: -3.8%

What do the screens show for `O=C(NC(=S)Nc1ccc(N2CCN(C(=O)c3ccccc3)CC2)cc1)c1cccs1`?
VDR inhibitor: 10.3%; 12-LOX inh: inconclusive; Sfp PPTase inh: 15.8%; G9a inh: inconclusive; Glioma ERSR ind: 0.9%

What do the screens show for `C#CCOCCOCCOCCNc1nc(N2CCOCC2)nc(N2CCN(C(=O)[C@H]([C@@H](C)O)n3cc(CCCCN)nn3)CC2)n1`?
VDR inhibitor: 3.7%; 12-LOX inh: inconclusive; Sfp PPTase inh: 6.4%; G9a inh: 44.7µM*; Glioma ERSR ind: 0.3%

What do the screens show for `CCOc1cccc(-c2nnc3n2N=C(c2ccc4ccccc4c2)CS3)c1`?
12-LOX inh: -0.8%

Results for NNC(=S)NCc1ccco1 ?
VDR inhibitor: -5.0%; 12-LOX inh: inconclusive; Sfp PPTase inh: 39.8µM*; G9a inh: 4.3%; Glioma ERSR ind: -2.2%

How did c1ccc(CNC[C@H]2COCc3nc4ccccc4n32)cc1 do in these assays?
12-LOX inh: 33.3%[176 µM]

How did Cc1cnc(NC(=O)COc2ccccc2Cl)s1 do in these assays?
VDR inhibitor: 1.0%; 12-LOX inh: 22.4%; Sfp PPTase inh: 18.1%; G9a inh: 56.2µM*; Glioma ERSR ind: -9.6%

How did CC(C(=O)NCCN1CCN(C)CC1)C1CCN(C(=O)c2cc3ccccc3[nH]2)CC1 (stereo not given) do in these assays?
12-LOX inh: 1.2%

What do the screens show for `COc1ccc(-c2cc(C(=O)N3CCN(c4ccccc4O)CC3)c3ccccc3n2)cc1`?
VDR inhibitor: -3.5%; 12-LOX inh: -8.4%; G9a inh: inconclusive; Glioma ERSR ind: 5.4%

What do the screens show for `O=S1(=O)C=C(Sc2nc3cc(Cl)ccc3o2)c2ccccc21`?
VDR inhibitor: inconclusive; Sfp PPTase inh: inconclusive; G9a inh: 44.7µM*; Glioma ERSR ind: -13.8%

What do the screens show for `O=C(Oc1ccc(C(=S)N2CCCCC2)cc1)c1ccccc1`?
VDR inhibitor: 0.7%; 12-LOX inh: -17.2%; Sfp PPTase inh: 22.4µM*; G9a inh: 35.5µM*; Glioma ERSR ind: -2.2%

Results for COc1cccc2c(=O)c(C(=O)NCCc3ccccc3)c[nH]c12 ?
VDR inhibitor: -6.4%; 12-LOX inh: -10.7%; Glioma ERSR ind: 2.6%

Results for O=C(O)CCCC(=O)Nc1ccc(OCc2nc3ccccc3s2)cc1 ?
VDR inhibitor: inconclusive; 12-LOX inh: inconclusive; Sfp PPTase inh: 8.91µM*; G9a inh: 3.16µM*; Glioma ERSR ind: 1.0%

What do the screens show for `CC1(c2cccc3ccccc23)NC(=O)N(Cc2ncc(-c3ccccc3)o2)C1=O` (stereo not given)?
12-LOX inh: 3.8%

What do the screens show for `Cc1ccc(-c2csc(N3CCN(c4cc5c(cc4Cl)nc(C)n5CCN4CCCCC4)CC3)n2)cc1`?
VDR inhibitor: -22.1%; 12-LOX inh: inconclusive; Sfp PPTase inh: 50.1µM*; G9a inh: 44.7µM*; Glioma ERSR ind: -0.8%

How did O=C(C1CCCC1)N1CCOc2ccc(CN3CCc4ccccc4C3)cc2C1 do in these assays?
12-LOX inh: 146.9%

Results for O=C(O)c1nn(Cc2ncc(-c3cccc(Cl)c3)o2)c(=O)c2ccccc12 ?
VDR inhibitor: 5.4%; 12-LOX inh: -7.9%; Sfp PPTase inh: 9.5%; G9a inh: 39.8µM*; Glioma ERSR ind: 0.4%

What do the screens show for `CN(C)c1ccnc(C(=O)O)c1`?
VDR inhibitor: 12.2%; 12-LOX inh: 2.4%; Sfp PPTase inh: 56.2µM*; G9a inh: 4.47µM*; Glioma ERSR ind: -2.5%

What do the screens show for `O=Cc1ccccc1-n1cccn1`?
VDR inhibitor: 12.5%; 12-LOX inh: 40.5%; Sfp PPTase inh: 27.4%; G9a inh: 1.0%; Glioma ERSR ind: 0.4%

How did CCCN(C(=O)Cn1nc(Cc2cccnc2)c2ccccc2c1=O)c1cccc(Cl)c1 do in these assays?
12-LOX inh: 2.0%

How did O=C(O)c1c[nH]c2ccc(S(=O)(=O)N3CCN(c4ccc(F)cc4)CC3)cc2c1=O do in these assays?
VDR inhibitor: -2.1%; 12-LOX inh: 9.4%; Sfp PPTase inh: 19.9%; G9a inh: inconclusive; Glioma ERSR ind: -2.2%

Results for Oc1c(/C=N/c2ncn[nH]2)ccc2ccccc12 ?
VDR inhibitor: 2.3%; 12-LOX inh: -3.7%; Sfp PPTase inh: -4.7%; G9a inh: 2.24µM*; Glioma ERSR ind: 0.9%

What do the screens show for `Cn1nnnc1SCC1=C(C(=O)O)N2C(=O)C(NC(=O)C3CC3c3ccccc3)C2SC1` (stereo not given)?
VDR inhibitor: inconclusive; 12-LOX inh: -34.5%; Sfp PPTase inh: inconclusive; G9a inh: inconclusive; Glioma ERSR ind: -2.9%

Results for Cc1cc2nc(CSc3nc4ccc(NC(=O)Cc5ccccc5)cc4s3)cc(=O)n2o1 ?
12-LOX inh: 47.0%
